According to PubChem BioAssay AID1159580 (chemical genetic matrix, 2015):
Out of some 5,500 compounds screened, about 2,000 (36%) were called active. Another 18% or so got no clear call; they are omitted. Cut-off read from the data, not from the text of the source: active = normalized growth mostly below about 0.91 (no sharp cut-off); inconclusive = no clear call, values can overlap the other calls; inactive = mostly above about 0.92. Some of the results follow.

Assay: chemical genetic growth profiling, strain panel (AID 1159580);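 note: tested at 20 µM; growth read once vehicle control cultures reached saturation at 30 °C; 1 = growth at the plate median or of vehicle wells; lower values mean less growth of the strain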
Conditions: growth OD

Measured: normalized growth

OC(c1cc(C(F)(F)F)nc2c(C(F)(F)F)cccc12)C1CCCCN1 (stereo not drawn)
inactive: S. cerevisiae deletion strains, locus YJR066W, strain TOR1, stronger effect = lower value 0.936 | S. cerevisiae deletion strains, locus YJR075W, strain HOC1, stronger effect = lower value 0.978 | S. cerevisiae deletion strains, locus YKL009W, strain mrt4, stronger effect = lower value 0.987 | S. cerevisiae deletion strains, locus YKL068W, stronger effect = lower value 0.99 | S. cerevisiae deletion strains, locus YKL085W, strain MDH1 (second series), stronger effect = lower value 0.989 | S. cerevisiae deletion strains, locus YKL085W, strain MDH1, stronger effect = lower value 0.989 | S. cerevisiae deletion strains, locus YKL160W, strain elf1, stronger effect = lower value 0.99 | S. cerevisiae deletion strains, locus YKL190W, strain CNB1, stronger effect = lower value 0.99 | S. cerevisiae deletion strains, locus YKR001C, strain vps1, stronger effect = lower value 1 | S. cerevisiae deletion strains, locus YKR026C, strain gcn3, stronger effect = lower value 1.01 | S. cerevisiae deletion strains, locus YKR091W, strain srl3, stronger effect = lower value 1 | S. cerevisiae deletion strains, locus YLL001W, strain dnm1, stronger effect = lower value 1 | S. cerevisiae deletion strains, locus YLL026W, stronger effect = lower value 1.01 | S. cerevisiae deletion strains, locus YLL041C, strain sdh2, stronger effect = lower value 1.02 | S. cerevisiae deletion strains, locus YLR027C, strain aat2, stronger effect = lower value 0.996 | S. cerevisiae deletion strains, locus YLR039C, strain RIC1, stronger effect = lower value 1.12 | S. cerevisiae deletion strains, locus YLR058C, strain SHM2, stronger effect = lower value 0.991 | S. cerevisiae deletion strains, locus YLR102C, strain apc9, stronger effect = lower value 0.991 | S. cerevisiae deletion strains, locus YLR113W, strain HOG1, stronger effect = lower value 0.93 | S. cerevisiae deletion strains, locus YLR221C, strain rsa3, stronger effect = lower value 1.02 | S. cerevisiae deletion strains, locus YLR258W, strain gsy2, stronger effect = lower value 1.01 | S. cerevisiae deletion strains, locus YLR262C, strain YPT6 (second series), stronger effect = lower value 1.11 | S. cerevisiae deletion strains, locus YLR262C, strain YPT6, stronger effect = lower value 1.15 | S. cerevisiae deletion strains, locus YLR268W, strain sec22, stronger effect = lower value 0.975 | S. cerevisiae deletion strains, locus YLR320W, strain mms22, stronger effect = lower value 1.01 | S. cerevisiae deletion strains, locus YLR330W, strain CHS5, stronger effect = lower value 0.992 | S. cerevisiae deletion strains, locus YLR342W, strain FKS1 (second series), stronger effect = lower value 0.962 | S. cerevisiae deletion strains, locus YLR342W, strain FKS1, stronger effect = lower value 1.01 | S. cerevisiae deletion strains, locus YLR357W, strain rsc2, stronger effect = lower value 1.09 | S. cerevisiae deletion strains, locus YLR370C, strain arc18, stronger effect = lower value 1 | S. cerevisiae deletion strains, locus YLR371W, strain rom2, stronger effect = lower value 0.988 | S. cerevisiae deletion strains, locus YLR384C, strain iki3, stronger effect = lower value 1.01 | S. cerevisiae deletion strains, locus YLR418C, strain cdc73, stronger effect = lower value 0.931 | S. cerevisiae deletion strains, locus YML016C, strain PPZ1, stronger effect = lower value 0.989 | S. cerevisiae deletion strains, locus YML032C, strain rad52, stronger effect = lower value 0.978 | S. cerevisiae deletion strains, locus YML120C, strain ndi1, stronger effect = lower value 1 | S. cerevisiae deletion strains, locus YML124C, strain tub3, stronger effect = lower value 0.99 | S. cerevisiae deletion strains, locus YMR058W, strain fet3, stronger effect = lower value 0.997 | S. cerevisiae deletion strains, locus YMR078C, strain ctf18, stronger effect = lower value 0.994 | S. cerevisiae deletion strains, locus YMR125W, strain sto1, stronger effect = lower value 1 | S. cerevisiae deletion strains, locus YMR129W, stronger effect = lower value 0.997 | S. cerevisiae deletion strains, locus YMR205C, strain PFK2, stronger effect = lower value 1.01 | S. cerevisiae deletion strains, locus YMR223W, strain ubp8, stronger effect = lower value 0.973 | S. cerevisiae deletion strains, locus YMR231W, strain pep5, stronger effect = lower value 1.01 | S. cerevisiae deletion strains, locus YMR307W, strain GAS1, stronger effect = lower value 0.869 | S. cerevisiae deletion strains, locus YNL067W, strain RPL9B, stronger effect = lower value 0.981 | S. cerevisiae deletion strains, locus YNL071W, strain lat1, stronger effect = lower value 1.02 | S. cerevisiae deletion strains, locus YNL183C, strain NPR1, stronger effect = lower value 0.93 | S. cerevisiae deletion strains, locus YNL209W, strain ssb2, stronger effect = lower value 0.996 | S. cerevisiae deletion strains, locus YNL233W, strain BNI4, stronger effect = lower value 0.959 | S. cerevisiae deletion strains, locus YNL248C, strain rpa49, stronger effect = lower value 0.999 | S. cerevisiae deletion strains, locus YNL250W, strain rad50, stronger effect = lower value 0.986 | S. cerevisiae deletion strains, locus YNL271C, strain bni1, stronger effect = lower value 0.985 | S. cerevisiae deletion strains, locus YNL298W, strain CLA4, stronger effect = lower value 0.995 | S. cerevisiae deletion strains, locus YNL307C, strain MCK1, stronger effect = lower value 0.992 | S. cerevisiae deletion strains, locus YNL322C, strain KRE1 (second series), stronger effect = lower value 0.988 | S. cerevisiae deletion strains, locus YNL322C, strain KRE1, stronger effect = lower value 0.987 | S. cerevisiae deletion strains, locus YNR049C, strain mso1, stronger effect = lower value 1.01 | S. cerevisiae deletion strains, locus YNR052C, strain pop2, stronger effect = lower value 0.99 | S. cerevisiae deletion strains, locus YOL006C, strain TOP1, stronger effect = lower value 0.993 | S. cerevisiae deletion strains, locus YOL012C, strain htz1 0.986 | S. cerevisiae deletion strains, locus YOL147C, strain pex11, stronger effect = lower value 1.01 | S. cerevisiae deletion strains, locus YOR001W, strain rrp6, stronger effect = lower value 0.999 | S. cerevisiae deletion strains, locus YOR061W, strain CKA2, stronger effect = lower value 0.991 | S. cerevisiae deletion strains, locus YOR069W, strain VPS5, stronger effect = lower value 0.997 | S. cerevisiae deletion strains, locus YOR070C, strain gyp1, stronger effect = lower value 1.01 | S. cerevisiae deletion strains, locus YOR080W, strain dia2, stronger effect = lower value 1.02 | S. cerevisiae deletion strains, locus YOR083W, strain WHI5, stronger effect = lower value 1.03 | S. cerevisiae deletion strains, locus YOR106W, strain vam3, stronger effect = lower value 1.02 | S. cerevisiae deletion strains, locus YOR136W, strain idh2, stronger effect = lower value 0.988 | S. cerevisiae deletion strains, locus YOR144C, strain elg1, stronger effect = lower value 0.991 | S. cerevisiae deletion strains, locus YOR184W, strain ser1, stronger effect = lower value 0.997 | S. cerevisiae deletion strains, locus YOR231W, strain MKK1, stronger effect = lower value 0.959 | S. cerevisiae deletion strains, locus YOR265W, strain rbl2, stronger effect = lower value 1 | S. cerevisiae deletion strains, locus YOR270C, strain vph1, stronger effect = lower value 1.04 | S. cerevisiae deletion strains, locus YOR290C, strain snf2, stronger effect = lower value 0.991 | S. cerevisiae deletion strains, locus YOR316C, strain cot1, stronger effect = lower value 0.994 | S. cerevisiae deletion strains, locus YPL051W, strain arl3, stronger effect = lower value 1.01 | S. cerevisiae deletion strains, locus YPL078C, strain atp4, stronger effect = lower value 1 | S. cerevisiae deletion strains, locus YPL106C, strain sse1, stronger effect = lower value 0.999 | S. cerevisiae deletion strains, locus YPL240C, strain hsp82, stronger effect = lower value 1 | S. cerevisiae deletion strains, locus YPL256C, strain CLN2, stronger effect = lower value 0.946 | S. cerevisiae deletion strains, locus YPR119W, strain clb2, stronger effect = lower value 0.99 | S. cerevisiae deletion strains, locus YPR141C, strain kar3, stronger effect = lower value 0.988 | S. cerevisiae deletion strains, locus YPR163C, strain tif3, stronger effect = lower value 0.999 | S. cerevisiae deletion strains, locus YPR167C, strain met16, stronger effect = lower value 0.993 | S. cerevisiae deletion strains, strain wtn01, stronger effect = lower value 0.96 | S. cerevisiae strains, strain wild type, stronger effect = lower value 0.983
